Bioassay records (PubChem BioAssay)
Only some compounds are listed: those with a hit (about 0.51% of all), similar ones and a draw of the others.
E coli growth-1 = blocks Escherichia coli growth; OD600 absorbance (test concentration not listed); 330,000 compounds, 0.21% hits; OD600, 23 h; stronger effect = lower value; AID 1053175;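 active means OD600 absorbance below the run mean of sample wells minus 3.6 SD, in any replicate, cut at about 0.56 in these data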
AddAB inh = less growth of phage-infected E. coli with AddAB. E. coli expressing H. pylori AddAB, absorbance growth. inhibition, % at 11.9 µM. 330,000 compounds, 0.29% hits; in the data active means inhibition above about 12%;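 further: 0% = vehicle wells of infected cells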
Tat export inh = inhibitors of E. coli Tat protein transport | E. coli MC4100 TorA-mCherry Tat export, fluorescence | inhibition, % at 10 µM | 340,000 compounds, 0.036% hits | AID 488895;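 active means mean replicate inhibition at least 50% and at least half of replicates individually reaching 50%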;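 further: exported cargo escapes ClpAP degradation while cytoplasmic cargo is degraded and loses fluorescence; 0% = median of neutral control wells and 100% = median of NaSCN control wells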
E coli growth-2 = counter-screen for AddAB inhibitors: E. coli growth inhibition | E. coli V3065 growth, OD600 absorbance, 18 h | inhibition, % at 11.9 µM | 330,000 compounds, 0.27% hits;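 active means inhibition above the campaign's mean inhibition across all tested compounds plus 3 SD, cut at about 9.9% in these data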;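 further: uninfected addAB+ strain grown without phage in ampicillin broth; 0% = DMSO wells and 100% = ciprofloxacin 0.95 µg/ml wells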
phage Ecoli inh = E. coli growth loss with phage present | growth absorbance | inhibition, % at 11.9 µM | 360,000 compounds, 0.26% hits | AID 651602; in the data active means inhibition above about 11%
AddAB confirm = confirmation screen: growth loss of phage-infected E. coli expressing H. pylori AddAB; 880 compounds, 64% hits; shares compounds with AddAB inh; E. coli V3065 expressing H. pylori AddAB, T4 phage, OD; T4 phage with gene 2 nonsense mutations; inhibition, % at 11.9 µM;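 active means mean inhibition above a set limit taken from the earlier primary screen, cut at about 13% in these data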;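 further: higher means less bacterial growth since AddAB block lets phage replicate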
RecBCD counter = counter-screen: growth loss of RecBCD+ E. coli with mutant T4 phage. inhibition, % at 11.9 µM. E. coli V66 + mutant T4 phage, OD growth. shares compounds with AddAB inh. 880 compounds, 73% hits;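 active means mean inhibition above the mean of solvent-only control wells plus 3 SD, cut at about 4% in these data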;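 further: optical density read after an 18 h incubation at 37 °C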
bact viab count = reduces bacterial viability, AddAB inhibitor counter-screen; shares compounds with AddAB inh; absorbance (AddAB counterscreen); inhibition, % at 11.9 µM; 880 compounds, 35% hits; AID 488956; in the data active means inhibition above about 25%
RecBCD conf = confirmation: growth loss of phage-infected RecBCD+ E. coli (RecBCD inhibitor screen); shares compounds with phage Ecoli inh; E. coli V66 + T4 2- phage, growth OD; inhibition, % at 11.9 µM; 890 compounds, 45% hits; AID 651982;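 active means mean inhibition over triplicates exceeding the hit threshold derived in the original primary screen, cut at about 11% in these data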
Ecoli viability = inhibits E. coli viability, flagging RecBCD hits as nonselective. absorbance (OD) growth. shares compounds with phage Ecoli inh. 890 compounds, 29% hits. inhibition, % at 11.9 µM; in the data active means inhibition above about 20%;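 further: E. coli strain V66 grown with compound alone and no phage infection; 0% = bacteria with DMSO vehicle only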
AddAB phage OD = growth loss of phage-infected AddAB E. coli, RecBCD counter-screen. shares compounds with phage Ecoli inh. E. coli expressing H. pylori AddAB + T4 phage, OD growth; gene 2 mutant T4, recBCD-deleted host. inhibition, % at 11.9 µM. 890 compounds, 45% hits. AID 651984;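 active means mean inhibition above the solvent-only control wells' mean plus 3 SD, cut at about 22% in these data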;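 further: higher means less bacterial growth from phage killing when AddAB is blocked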
Starred values were filed as active, the others as inactive; . = no result given.

SMILES	E coli growth-1	AddAB inh	Tat export inh	E coli growth-2	phage Ecoli inh	AddAB confirm	RecBCD counter	bact viab count	RecBCD conf	Ecoli viability	AddAB phage OD
O=C(Cc1ccc([N+](=O)[O-])cc1)N/N=C/c1ccc([N+](=O)[O-])o1	.	21*	-24	14*	13*	75*	7.1*	17	5	6	67*
CCCSc1ccc(C2C3C(=O)N(C)C(=O)C3[C@]3(C(=O)OC)CCCN23)cc1OC (stereo not given in full)	0.69	.	.	.	.	.	.	.	.	.	.
CC1CC(=NNC(=S)NCc2ccccc2)CC(C)(C)C1 (stereo not given)	0.65	.	.	.	.	.	.	.	.	.	.
CC(=O)Nc1ccc(SCC(C)CN2CCC(C(C)(C)C)CCC2=O)cc1 (stereo not given)	0.69	.	.	.	.	.	.	.	.	.	.
CCN1C(=NCc2ccco2)NC(c2cccc(F)c2)C(C(=O)OC)=C1C (stereo not given)	0.69	.	.	.	.	.	.	.	.	.	.
O=C(N/N=C/c1ccc([N+](=O)[O-])o1)c1ccncc1	.	94*	.	18*	23*	97*	19*	33*	16*	19	64*
Cc1nnc(SCC2=C(C(=O)O)N3C(=O)C(NC(=O)Cn4nc(C(F)F)c(Cl)c4C)C3SC2)s1 (stereo not given)	0.62	-1	17	2	4	.	.	.	.	.	.
CC1CN(C(C)CO)C(=O)c2cccc(NC(=O)Nc3ccc(C(F)(F)F)cc3)c2OC1CN(C)S(=O)(=O)c1ccc(Cl)cc1 (stereo not given)	0.69	.	.	.	.	.	.	.	.	.	.
Cc1ccc(S(=O)(=O)N2CCOCC2)cc1NN=C(C#N)c1nc2ccccc2[nH]1	0.72	.	.	.	.	.	.	.	.	.	.
O=C(NCC1CCCO1)c1cccc2c1C(=O)c1ccc(-c3ccc(F)cc3OCc3ccccc3)cc1S2(=O)=O (stereo not given)	0.69	.	.	.	.	.	.	.	.	.	.
NC(=O)c1c(NC(=O)c2ccc([N+](=O)[O-])o2)sc2c1CCCC2	0.64	23*	3	18*	9	98*	8.8*	28*	.	.	.
Cc1noc(C)c1NC(=O)Nc1cccc2c1OC(CN(C)C(=O)Nc1ccc(C(F)(F)F)cc1)C(C)CN(C(C)CO)C2=O (stereo not given)	0.69	.	.	.	.	.	.	.	.	.	.
O=C(NC(=S)NNC(=O)c1cnccn1)c1ccc(Cl)cc1	0.55	-3	-2	-2	-1	.	.	.	.	.	.
COC(=O)C1=CC(C(=O)OC)C2C3=C(C(=O)C24CCCCC4)C(C)n2c(=O)n(-c4ccccc4)c(=O)n2C3C1 (stereo not given)	0.71	.	.	.	.	.	.	.	.	.	.
O=C1c2ccccc2NC(c2ccc(-c3ccc(C(F)(F)F)cc3)o2)N1O (stereo not given)	0.66	17*	-11	21*	15*	17*	7.7*	6	7	8	12
CC1COC(=O)C(Cc2ccc(F)cc2)CC=CCC(CC(=O)NCCO)C(=O)N1 (stereo not given)	0.73	.	.	.	.	.	.	.	.	.	.
C#CCOCCOCCOCCNc1nc(N2CCN(C(=O)C(Cc3ccc(O)cc3)n3cc(CCO)nn3)CC2)nc(N2CCN(C(=O)C(C(C)O)n3cc(CCCCN)nn3)CC2)n1 (stereo not given)	0.7	.	.	.	.	.	.	.	.	.	.
Cc1cccc(C(=O)OC2C(Cc3ccccc3)NS(=O)(=O)C3CC4C=C[C@]23O4)c1 (stereo not given in full)	0.63	.	.	.	.	.	.	.	.	.	.
COC(=O)C(C)NC(=S)N1CCN(c2c(F)cc3c(=O)c(C(=O)O)cn(C4CC4)c3c2OC)CC1C (stereo not given)	0.067*	103*	17	102*	99*	102*	100*	102*	104*	104*	104*
O=C(NN1C(=O)CSC1=S)C(=O)NN1C(=O)CSC1=S	0.66	12*	-7	12*	13*	34*	16*	28*	.	.	.
O=C(N/N=C/c1ccccc1)c1ccc2c(c1)OCO2	.	5	5	1	2	.	.	.	.	.	.
CC(O)[C@@]1(O)CCC2C3CCC4CC(O)CC[C@]4(C)C3=CC[C@@]21C (stereo not given in full)	0.71	.	.	.	.	.	.	.	.	.	.
O=[N+]([O-])c1ccc(/C=N/NS(=O)(=O)c2ccc(Cl)cc2)o1	.	96*	5	22*	8	101*	7.7*	43*	.	.	.
CN(C)c1ccc(O)c2c1CC1CC3C(N(C)C)C(=O)C(C(N)=O)=C(O)[C@@]3(O)C(=O)C1=C2O (stereo not given in full)	0.069*	99*	150*	101*	99*	98*	99*	100*	103*	105*	104*
Cc1ccc(C(C)C)c(OCc2ccc(C(=O)N/N=C/c3cccc(O)c3O)cc2)c1	.	16*	2	14*	22*	16*	16*	9	9	11	14
SMILES	E coli growth-1	AddAB inh	Tat export inh	E coli growth-2	phage Ecoli inh	AddAB confirm	RecBCD counter	bact viab count	RecBCD conf	Ecoli viability	AddAB phage OD
CCOC(=O)c1sc(NN=Cc2ccc(N(C)C)cc2)nc1C	0.69	.	.	.	.	.	.	.	.	.	.
COc1c(N2CCN(C(=S)Nc3ccc(F)cc3)C(C)C2)c(F)cc2c(=O)c(C(=O)O)cn(C3CC3)c12 (stereo not given)	0.073*	99*	76*	99*	73*	97*	98*	100*	14*	14	102*
Cc1ccc(C)c(C=Nn2cc(-c3ccccc3)[nH]c2=S)c1	0.7	.	.	.	.	.	.	.	.	.	.
CC[C@H]1OC(=O)[C@H](C)[C@@H](O[C@H]2C[C@@](C)(OC)[C@@H](O)[C@H](C)O2)[C@H](C)[C@@H](O[C@@H]2O[C@H](C)C[C@H](N(C)C)[C@H]2O)[C@](C)(OC)C[C@@H](C)C(=O)[C@H](C)[C@@H](O)[C@]1(C)O	.	22*	58*	17*	15*	52*	25*	28*	29*	30*	40*
Brc1ccc(N/N=C(/N=Nc2nn[nH]n2)c2ccccc2)cc1	.	30*	15	30*	26*	22*	26*	25*	21*	23*	28*
CCCCOC(=O)C(C)Oc1ccc(=O)n(-c2ccccc2)n1 (stereo not given)	0.77	21*	-3	5	2	4	1	-3	.	.	.
Cc1cccnc1NC(=O)c1ccc([N+](=O)[O-])o1	0.58	92*	-5	24*	12*	91*	12*	24	.	.	.
C/C(=N\OCc1nc2ccccc2c(=O)n1/N=C/c1cc([N+](=O)[O-])ccc1O)c1ccccc1	.	13*	-4	9	3	-2	2	0	.	.	.
CN1CCN(c2c(F)cc3c(=O)c(C(=O)O)cn4c3c2SCC4)CC1	0.047*	98*	43	98*	98*	102*	101*	103*	102*	104*	103*
Cn1cc(S(=O)(=O)N2CCOCC2)cc1C(=O)NCCc1ccccc1	0.72	99*	-1	99*	.	-3	-1	-2	.	.	.
